Assay outcomes deposited in PubChem BioAssay by The Scripps Research Institute Molecular Screening Center.
CHO-K1 Ca antag: M1 antagonist counterscreen hit in parental CHO-K1 cells; AID 602250; inhibition, % at 3 µM; ATP-induced calcium, Fluo-8 fluorescence; actives 0.6% (n = 360,000);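 active means inhibition above a per-plate cutoff, the plate's mean sample inhibition plus 3 SD, cut at about 24% in these data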
M1 PAM: positive allosteric modulators of human M1 muscarinic receptor. CHO-K1 hM1, Fluo-8 calcium fluorescence, ACh EC20; 0% = ACh EC20, 100% = maximal ACh. activation, % at 3 µM. actives 0.088% (n = 360,000). AID 588819. P11229; in the data active means activation above about 19%, passing the limit was not always enough
Target sequence (P11229 whole entry, looked up): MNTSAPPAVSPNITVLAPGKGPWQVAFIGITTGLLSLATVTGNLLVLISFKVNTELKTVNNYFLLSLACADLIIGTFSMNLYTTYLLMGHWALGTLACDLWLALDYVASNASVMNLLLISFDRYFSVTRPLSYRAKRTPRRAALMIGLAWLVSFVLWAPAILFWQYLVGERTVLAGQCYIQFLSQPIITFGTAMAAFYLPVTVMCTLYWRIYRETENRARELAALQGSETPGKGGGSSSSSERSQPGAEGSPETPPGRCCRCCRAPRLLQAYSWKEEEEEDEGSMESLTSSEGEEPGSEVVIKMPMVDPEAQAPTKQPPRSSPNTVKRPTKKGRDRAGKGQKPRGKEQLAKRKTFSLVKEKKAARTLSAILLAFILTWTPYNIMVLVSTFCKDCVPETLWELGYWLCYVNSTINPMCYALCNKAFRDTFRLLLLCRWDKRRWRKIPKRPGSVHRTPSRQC
CHO-K1 Ca ag: counter-screen for M1 agonists: effect in parental CHO-K1 cells. activation, % at 3 µM. Fluo-8 calcium fluorescence; scaled to maximal ATP response, vehicle zero. actives 0.48% (n = 360,000); in the data active means activation above about 15%;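 further: untransfected CHO-K1 host cells lacking M1 receptor as counterscreen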
CHRM1 antagonist: antagonists of human M1 muscarinic receptor; AID 588852; CHO-K1 hM1, Fluo-8 calcium fluorescence, ACh EC80 antagonist; actives 1.3% (n = 360,000); inhibition, % at 3 µM;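 active means percent inhibition above its own plate's cutoff, namely the mean of that plate's compound wells plus 3 SD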;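 further: peak over basal fluorescence ratio during 140 s after agonist addition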
CHO-K1 Ca PAM: M1 PAM counterscreen hit in parental CHO-K1 cells. activation, % at 3 µM. ATP EC20, Fluo-8 calcium fluorescence; 0% at ATP EC20, 100% at ATP max. actives 0.02% (n = 360,000);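 active means activation above the run cutoff, the mean activation of all test compounds plus 3 SD, cut at about 40% in these data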;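 further: peak over basal fluorescence ratio in a 140 s read after ATP addition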
M1 ag: agonists of human M1 muscarinic receptor; AID 588814; actives 0.33% (n = 360,000); activation, % at 3 µM; P11229; CHO-K1 hM1, Fluo-8 calcium fluorescence, agonist mode; 0% DMSO, 100% acetylcholine EC100;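 active means activation above the run's mean compound activation plus 3 SD, cut at about 16% in these data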;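 further: peak over basal fluorescence ratio within a 140 s kinetic read after compound addition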
Numbers stand for hits; . = inactive; / = not tested or not shown. Rows were chosen to be rich in hits. Some 2.3% of all compounds tested hit in one or more screens of this group.

SMILES	CHO-K1 Ca antag	M1 PAM	CHO-K1 Ca ag	CHRM1 antagonist	CHO-K1 Ca PAM	M1 ag
COc1ccc(C(=O)C(=O)c2ccc(OCCO)cc2)cc1	.	30	.	.	.	.
CC(C)c1ccc(NC(=O)C2(C)Cc3c(-c4ccc(N(C)C)cc4)ccnc3O2)cc1 (stereo unspecified)	.	.	.	.	.	.
COc1ccccc1CN1CCC(CNS(=O)(=O)c2cc(-c3onc(C)c3C)ccc2OC)CC1	.	.	.	102.4	.	.
COc1ccc(C#Cc2cnc3c(c2)C(=O)N([C@H](C)CO)C[C@@H](C)[C@H](CN(C)C(=O)CN(C)C)O3)cc1	.	.	.	.	.	.
CCc1ccc(-n2c(=S)sc3c(=O)[nH]c(SCC(=O)NC4CCCCC4)nc32)cc1	.	.	.	.	.	.
O=C(O)CSc1cn(Cc2ccccc2)c2ccccc12	.	.	.	.	.	.
CC[n+]1c(/C=C2\Sc3ccccc3N2C)ccc2cccc(C)c21	30.9	.	18.7	53.8	.	21.7
CCCC(=O)N1CCC1(C)C(=O)Nc1cccc(F)c1 (stereo unspecified)	.	.	.	.	.	.
COc1ccc(C(CNC(=O)c2cccc(NS(=O)(=O)c3ccccc3)c2)N(C)C)cc1 (stereo unspecified)	.	.	.	48.2	.	.
COc1ccc(-n2c(SC)nc3sc4c(c3c2=O)CCN(C)C4)cc1	.	.	.	70.5	.	.
CC[C@@H](C)[C@@H]1CN([C@@H](CN2CCC[C@H]2CN2C(N)=NC[C@H]2C(C)C)C(C)C)C(=N)N1CCc1ccc(Cl)c(Cl)c1	.	.	.	.	.	.
COc1ccc(N(C)S(=O)(=O)c2cccc(C(=O)NCC(c3cccs3)N(C)C)c2)cc1 (stereo unspecified)	.	.	.	52.3	.	.
Cc1ccc(C)c(CN2C(=O)CSc3ccc(C(=O)NCCN4CCOCC4)cc32)c1	.	.	.	.	.	.
CN(C)CCCN1c2ccc3ccccc3c2Sc2cccc(Cl)c21	.	.	.	.	.	.
CC(C)CCN1CCN(Cc2nc3ccccc3s2)CC1CCO (stereo unspecified)	.	.	.	.	.	.
CCCCn1nnnc1C(c1cc2ccccc2o1)N1CCN(CC(=O)NC(C)C)CC1 (stereo unspecified)	.	/	.	/	.	/
O=C(NCC1CCCO1)c1ccc2c(c1)N(Cc1ccccc1)C(=O)CS2 (stereo unspecified)	.	.	.	45	.	.
COc1ccccc1-c1noc(-c2ccccc2C(=O)Nc2ccccc2)n1	.	.	.	.	.	.
COc1ccccc1NC(=O)c1ccccc1-c1nc(-c2ccccc2OC)no1	.	.	.	29.3	.	.
COC(=O)c1ccc(COC(=O)c2ccc(SC)cc2OC)cc1	.	.	20	.	.	.
COC(C[C@H]1O[C@H]1[C@@H](O)COCc1ccccc1)OC	.	.	.	39	.	.
COc1ccc(-n2c(C)cc(C(=O)COC(=O)Cn3cnc4ccccc43)c2C)cc1	33	.	.	20	.	.
Nc1nc(N)c2cc([N+](=O)[O-])ccc2n1	.	.	.	.	.	.
O=C(Nc1ccc(Cl)cc1Cl)c1ccc2ncsc2c1	.	.	21.4	.	.	.
COc1ccc(C#Cc2ccc3c(c2)O[C@@H](CN(C)C(=O)Nc2cccc(OC)c2)[C@H](C)CN([C@@H](C)CO)S3(=O)=O)cc1	.	.	.	.	.	.
SMILES	CHO-K1 Ca antag	M1 PAM	CHO-K1 Ca ag	CHRM1 antagonist	CHO-K1 Ca PAM	M1 ag
NC(=O)c1ccsc1NC(=O)COC(=O)/C=C/c1ccc([N+](=O)[O-])cc1	.	.	.	.	.	.
COC(=O)c1ccc(CSc2ncnc3ccccc23)o1	25	.	.	.	.	.
Cc1ccc(Cl)cc1NC(=O)c1ccc(CSc2nnnn2C)cc1	26	.	.	.	.	.
COC(=O)CSc1nc2c(c(=O)n(C)c(=O)n2C)n1CCCc1ccccc1	.	.	.	.	.	.
CCOC(=O)N1CCC(N(CCN(C)C)C(=S)Nc2ccc(F)c(Cl)c2)CC1	27	.	.	.	.	.
COc1ccc(-n2cc(-c3ccccc3)c3c(N4CCOCC4)ncnc32)cc1	.	.	.	39.7	.	.
C=C(C)COc1ccc2oc(C)c(C(=O)OCCOC)c2c1	.	.	.	.	.	.
O=S1(=O)C[C@@H](N2CCC(Cc3ccccc3)CC2)[C@H](COCc2ccccc2)N1	.	.	.	.	.	.
CC(OC(=O)CC1CC2CCC1C2)C(=O)Nc1cccc(S(=O)(=O)N2CCOCC2)c1 (stereo unspecified)	.	24.4	.	.	.	.
O=C(C1CCN(c2nnc(-n3cccc3)s2)CC1)N1CCN(c2cccc(C(F)(F)F)c2)CC1	.	.	.	40.1	.	.
O=C(O)c1ccc(NC(=O)C2(c3ccccc3)CCCC2)cc1	.	.	.	.	.	.
CCc1nnc(NC(=O)C2c3ccccc3Oc3ccccc32)s1	.	.	.	36.5	.	.
CN(C)c1ccc(-c2ccnc3c2CC(C)(C(=O)NCc2ccc(F)c(F)c2)O3)cc1 (stereo unspecified)	.	.	.	.	.	.
COc1ccc(C2NC(=O)C(C#N)=C(S)N2c2ccc(C)cc2)cc1OC (stereo unspecified)	.	.	.	.	.	.
COCCNC(=O)C(c1ccc(C)o1)N(Cc1ccc(OC)cc1)C(=O)Cn1nnc2ccccc21 (stereo unspecified)	.	.	.	.	.	23
COc1cc2[nH]c(=O)n(CCC(=O)N3CC=C(c4ccccc4)CC3)c(=O)c2cc1OC	.	.	.	.	.	.
CC(C)=CCc1c(O)cc2oc3c(CC=C(C)C)c(O)c(O)c(CC=C(C)C)c3c(=O)c2c1O	25	.	.	.	.	.
CC(C)CCNC(=S)Nc1ccc(Br)cc1	.	.	.	.	.	.
CCc1nc2c(OCCOc3ccc(F)cc3)cccn2c1N(C)C(=O)c1ccc(OC)cc1	.	.	.	.	.	.
Cc1ccc(S(=O)(=O)N2CCN(C(=O)c3cc(S(=O)(=O)N(C)C)ccc3N3CCCC3)CC2)c(C)c1	.	.	.	.	.	.
CCN(CC(=O)Nc1ccccc1C(F)(F)F)CC(=O)c1[nH]c(C)c(C(C)=O)c1C	29	.	.	.	.	.
O=C(O)c1cn(Cc2ccccc2)c2ccccc2c1=O	.	.	.	62	.	82
O=C(COC(=O)c1ccc(O)cc1O)NC(=O)Cc1ccccc1	.	.	18	.	.	33
OCC1(Cc2ccccc2Cl)CCN(C/C=C/c2ccccc2)CC1	.	.	.	62	.	.
CCCCC(=O)N(C)c1c(CC)nc2c(OCc3cccc(Cl)c3)cccn12	.	.	.	.	.	.
CC(=O)Nc1ccc(-c2ccnc3c2CC(C(=O)NCc2ccco2)O3)cc1 (stereo unspecified)	.	.	.	.	.	.
CCC(C)[C@H]1CN=C(N)N1CCc1cccc2ccccc12 (stereo partly specified)	.	.	.	38.2	.	.
N#Cc1ccc(NC(=S)N2CCC3CC2c2cc(-c4ccc5c(c4)OCO5)ccc23)cc1 (stereo unspecified)	.	.	.	.	.	.
